Test results from PubChem BioAssay AID743279 (National Center for Advancing Translational Sciences (NCATS), 2014).
About 17,000 (4.7%) of roughly 360,000 compounds were called active. Another 5% or so got no clear call; they are omitted. Cut-off read from the data, not from the text of the source: active = activity change below about -50%; inconclusive = mostly about -30% to -49%; inactive = weaker than that. The entries come from a sample that favours actives as a whole.

Assay: qHTS for Inhibitors of Inflammasome Signaling: IL-1-beta AlphaLISA Primary Screen
Details: THP-1 LPS/ATP IL-1B secretion, 16 h; at 57.5 µM, hits give low values
Outline: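 THP-1 cells pretreated 1 hr with compounds (up to 57.5 uM final), then stimulated with LPS (250 ng/mL final) plus ATP (1.25 mM final); secreted IL-1B measured by AlphaLISA after 16 hr, decreased signal indicating inhibition.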
% is set by controls: 0 for no effect and ±100 for the full control effect.

Row | SMILES | activity change
1 | CCCc1[nH]nc2c1C(c1ccc(Br)s1)C(C#N)=C(N)O2 (configuration not stated) | -99.8% (active)
2 | O=C(C(=O)N1CCC(c2ccccc2)CC1)c1ccccc1 | 27.9% (inactive)
3 | CCC1=C(OC(=O)N(CC)CC)N2C(=O)OC(=NCC3CC3)[C@]2(C)[C@H]2C1=CC[C@H]1C(=O)N(CC(=O)OC)C(=O)[C@H]12 | 25% (inactive)
4 | CCC(c1nnnn1Cc1ccco1)N(CCc1ccccc1)Cc1cc2cccc(C)c2[nH]c1=O (configuration not stated) | -4.44% (inactive)
5 | CC1CN(C(=O)CCC(=O)NC2CCN(Cc3ccccc3)CC2)c2ccccc2O1 (configuration not stated) | -3.91% (inactive)
6 | CC(C)N1C(=O)c2ccccc2NC(=O)C1C(=O)NCc1cccs1 (configuration not stated) | 0% (inactive)
7 | CCCS(=O)(=O)NC(=O)C1(C)CCN(C(=O)c2sccc2C)C1 (configuration not stated) | 6.04% (inactive)
8 | Cc1cccc2cc(CN(Cc3cccs3)C(c3nnnn3C3CCCC3)C(C)C)c(=O)[nH]c12 (configuration not stated) | 0% (inactive)
9 | Cc1cccc(NC(=O)NC(=S)NC(=O)c2ccccc2)c1 | -7.59% (inactive)
10 | COc1ccccc1C(=O)NC(CCSC)C(=O)N1CCN(C/C=C/c2ccccc2)CC1 (configuration not stated) | -8.53% (inactive)
11 | O=C(Nc1ccc(N2CCN(C(=O)c3ccccc3)CC2)c(Cl)c1)c1cccnc1 | -81.2% (active)
12 | CCOC(=O)CNc1nc(Cl)nc(Nc2ccccc2)n1 | -67.7% (active)
13 | CCOC(=O)C(=Cc1ccccc1)C(=O)c1ccccc1 | -98.2% (active)
14 | CC(C)[C@H](NC(=O)c1ccccc1F)C(=O)Nc1cccc(S(=O)(=O)N2CCOCC2)c1 | 13.4% (inactive)
15 | CCN1CCN(CCNC(=O)c2ccc3c(c2)NC(=O)/C(=C\c2cccc(Cl)c2)S3)CC1 | 12.3% (inactive)
16 | CC(=O)c1ccc2c(c1)OCCOCCOc1ccc(C(C)=O)cc1OCCOCCO2 | 0% (inactive)
17 | CCCC(=O)Nc1ncnc2c1ncn2[C@@H]1O[C@@H]2OP(=O)(O)OC[C@H]2[C@H]1OC(=O)CCC | 0% (inactive)
18 | COc1ccc(C2CC(c3cccs3)=NN2C(=O)CSc2nnc(N)s2)cc1OC (configuration not stated) | -61.5% (active)
19 | CN(C)C(=O)c1cccc(-c2cnc3c(NC=O)cc(-c4ccc(C(=O)N5CCOCC5)cc4)cn23)c1 | -14.1% (inactive)
20 | Cc1cccc(NC(=S)Nc2ccc(Cl)c(Cl)c2)c1 | -89.5% (active)
21 | Nc1nc(NCc2ccccc2)n(-c2ccccc2)n1 | 4.19% (inactive)
22 | Cc1cccc(C)c1-n1nnnc1C1(C)CCC(=O)N1CCOc1ccccc1 (configuration not stated) | 33.1% (inactive)
23 | Cc1ccc(N2CCN(c3ccc([N+](=O)[O-])cn3)CC2)c(C)c1 | -8.34% (inactive)
24 | NC(=S)NN=Cc1ccc(OC(=O)COc2cc(Cl)c(Cl)cc2Cl)cn1 | 119% (inactive)
25 | C=CCn1c2ccccc2c2nnc(SC(CC)C(=O)Nc3nc(C)c(C(=O)OCC)s3)nc21 (configuration not stated) | -24.9% (inactive)

Row | SMILES | activity change
26 | O=C(CCN1CCCCC1)N=Nc1c(O)[nH]c2ccccc12 | -74.6% (active)
27 | COc1ccc(NC(=O)/C(N=Nc2cccc(S(=O)(=O)Nc3ccc(SC(F)F)cc3)c2)=C(\C)O)cc1 | 2.19% (inactive)
28 | C=CCOc1ccccc1CNn1c(C)n[nH]c1=S | 0.633% (inactive)
29 | O=C(NCCC1=CCCCC1)C1CCN(Cc2cnn(-c3ccccc3)c2-n2cccc2)CC1 | -64.8% (active)
30 | CC1CCN(C(=O)c2ccc(S(=O)(=O)Cc3cc(F)ccc3F)c([N+](=O)[O-])c2)CC1 | -96.6% (active)
31 | Nc1nnc(SCCN2C(=O)c3ccccc3S2(=O)=O)s1 | 10.6% (inactive)
32 | Cc1ccccc1CSc1nnc(-c2ccccn2)n1N | -29.8% (inactive)
33 | COc1ccc(S(=O)(=O)N2CCc3ccccc32)cc1C(=O)Nc1cc(S(C)(=O)=O)ccc1Cl | 47.6% (inactive)
34 | C=CCN(CC=C)C(=O)COC(=O)c1n[nH]c2ccccc12 | 18.7% (inactive)
35 | O=C(Nc1ccc(Cl)cc1)C1Cc2c(-c3ccc4c(c3)OCO4)ccnc2O1 (configuration not stated) | -19.5% (inactive)
36 | Cc1ccccc1Cn1c(C)c(C(=O)NCc2cccc(C(F)(F)F)c2)sc1=O | -29.1% (inactive)
37 | CCCC(=O)Nc1nc2ccc(NC(=O)c3c(F)c(F)c(OC)c(F)c3F)cc2s1 | 11.7% (inactive)
38 | O=S(=O)(c1ccc(F)cc1)N1CCN(Cc2ccccc2C(F)(F)F)CC1 | 8.37% (inactive)
39 | OC(c1ccc(Cl)cc1)c1ncc(-c2ccc(Cl)cc2)[nH]1 (configuration not stated) | -2.78% (inactive)
40 | CCOc1ccc(C(O)Cc2nc3ccccc3n2C)cc1 (configuration not stated) | -16% (inactive)
41 | CCCCn1nnnc1C(c1cccc(OC)c1OC)N1CCN(C/C=C/c2ccccc2)CC1 (configuration not stated) | -23.9% (inactive)
42 | COC(=O)c1ccc(N2CCOCC2)c(NC(=O)c2ccc3c(c2)OCCO3)c1 | 18.4% (inactive)
43 | C/C(=N/NC(=O)CC(=O)N/N=C(\C)c1ccc([N+](=O)[O-])cc1)c1ccc([N+](=O)[O-])cc1 | 26.9% (inactive)
44 | CC(=O)Nc1ccc(Nc2c3ccccc3nc3ccccc23)cc1 | -98.2% (active)
45 | COc1ccc(NC(=O)C[C@H]2C(=O)N(CCc3ccccc3)C[C@@H]2C)cc1 | -9.78% (inactive)
46 | Cc1cc(NC(=O)c2cc3ccccc3o2)no1 | 45.3% (inactive)
47 | O=C(Nc1nnc(S(=O)(=O)N2CCCCCC2)s1)c1cccc(Br)c1 | -9.2% (inactive)
48 | Cc1ccc(/C=C2\CCn3c2nc2cc(C(=O)O)ccc2c3=O)c(C)c1 | 12.5% (inactive)
49 | N#Cc1c(-c2cccs2)nc(SCC(=O)c2ccc(Br)cc2)[nH]c1=O | 13.2% (inactive)
50 | CCOc1cc(-c2nc3cc(C)ccn3c2NCC2CCCO2)ccc1O (configuration not stated) | 2.58% (inactive)

Row | SMILES | activity change
51 | O=C(COc1ccccc1Cl)Nn1cnnc1 | 26.3% (inactive)
52 | C#CCNC(=O)C[C@@H]1C[C@@]2(C(=O)OCC)CCCC=C2N(Cc2ccco2)C1=O | 43.1% (inactive)
53 | O=C1NC[C@H](Cc2ccc(O)cc2)N(C[C@H]2CCCN2C[C@H](Cc2ccccc2)N2C[C@H](Cc3ccccc3)N(CCc3ccccc3)C(=O)C2=O)C1=O | -12.9% (inactive)
54 | CC[C@]1(c2ccccc2OC)C(=O)N(C(=O)OC)N1C(=O)OC | -76.7% (active)
55 | COC(=O)C(NC(=O)c1ccc(OC)cc1)(Nc1ncc(S(=O)(=O)c2ccc([N+](=O)[O-])cc2)s1)C(F)(F)F (configuration not stated) | -99.1% (active)
56 | COc1cc(C#Cc2ccc3cc(CCCO)oc(=O)c3c2)cc(OC)c1 | 0% (inactive)
57 | Cn1c(NC(=O)c2ccccc2)nc2ccccc21 | 35.1% (inactive)
58 | O=C(O)C(c1cccs1)C1(O)CCCCC1 (configuration not stated) | 5.75% (inactive)
59 | CCN(CC)S(=O)(=O)c1ccc(N2CCOCC2)c(NC(=O)C(C)Oc2ccc(F)cc2)c1 (configuration not stated) | -2.11% (inactive)
60 | CCC1NC(=O)c2cccnc2-n2c1nc1ccc(C)cc1c2=O (configuration not stated) | -3.64% (inactive)
61 | CCCCC[C@H](C)N1C[C@@H](COCc2ccccc2)Oc2cc(N3CCC[C@@H]3CO)ccc2S1(=O)=O | 0.594% (inactive)
62 | Cc1ccc(NC(=O)N2CCC(c3nc4c(nnn4Cc4c(F)cccc4Cl)c(=O)[nH]3)CC2)cc1 | -69% (active)
63 | O=S1(=O)CCN(Cc2ccccc2)CC1 | -15.7% (inactive)
64 | O=c1[nH]nc(SCCS(=O)(=O)c2ccc(F)cc2)n1-c1ccccc1C(F)(F)F | -96.7% (active)
65 | CSC1=NCCN1C(=O)c1ccc(S(=O)(=O)N2CCOCC2)cc1 | 2.64% (inactive)
66 | COc1ccc(Cl)cc1NC(=O)CN(C)C(=O)c1cn(-c2ccccc2)nc1-c1cccs1 | -15.3% (inactive)
67 | COc1cccc(/C=C2/SC(=S)N(CC(=O)NC3C=CS(=O)(=O)C3)C2=O)c1 (configuration not stated) | -11% (inactive)
68 | CCCN(CC(=O)Nc1ccccc1C)C(=O)c1ccc(OCC(=O)N2CCOCC2)c(OCC)c1 | -6.14% (inactive)
69 | COc1ccc(C2=NN(C(=O)CSc3nnnn3C)C(c3ccco3)C2)cc1 (configuration not stated) | -17.6% (inactive)
70 | C/C(=N\Nc1ccc(Cl)nn1)c1ccccc1O | -63.2% (active)
71 | CCC(C)N1C(=O)S/C(=C/c2ccc(Sc3nc4ccccc4[nH]3)o2)C1=O (configuration not stated) | -96.1% (active)
72 | COc1ccc(-c2cc(C(F)(F)F)nc(SCCC(=O)NCc3ccco3)n2)cc1 | -20.3% (inactive)
73 | C[C@@H]1CN([C@@H](C)CO)C(=O)CCCn2cc(nn2)CO[C@H]1CN(C)S(=O)(=O)c1ccc(-n2cccn2)cc1 | -5.6% (inactive)
74 | Cc1cc(C)cc(OCC(=O)NCc2cc(C)nc3ccccc23)c1 | 14.8% (inactive)
75 | Cc1cccc(C(=O)Nc2ccc(CC(=O)O)cc2)c1 | 0% (inactive)

Row | SMILES | activity change
76 | Brc1ccc2nc(N3CCCC3)sc2c1 | 32.8% (inactive)
77 | O=C(Nc1ccc(NC(=O)c2ccc3c(c2)OCO3)cc1)c1cccc(Cl)c1 | 9.41% (inactive)
78 | c1ccc(C(c2ccccc2)N2CCN(Cc3nnnn3C3CCCCC3)CC2)cc1 | 20.1% (inactive)
79 | CCCOC(=O)c1ccc(N2C(=O)c3ccccc3C2=O)cc1 | 17.6% (inactive)
80 | N=c1n(Cc2ccc(Cl)cc2)c2ccccc2n1CC(O)c1ccco1 (configuration not stated) | -59.8% (active)
81 | C[C@H]1CN([C@@H](C)CO)C(=O)c2cc(Br)cnc2O[C@H]1CN(C)S(=O)(=O)c1cccs1 | -17.5% (inactive)
82 | CCCCCOc1ccc(/C=C/C(=O)NCCc2nc3ccccc3[nH]2)cc1OC | -2.9% (inactive)
83 | O=C(NCc1cccnc1)c1ccc2nc([C@@H]3O[C@H](CO)[C@H](O)[C@H](O)[C@H]3O)[nH]c2c1 | 2.47% (inactive)
84 | CSc1ccccc1NC(=O)COC(=O)CCCOc1ccc(C)cc1 | 13.8% (inactive)
85 | Cn1ncc(Br)c1C(=O)NC1CCCC1 | -17.3% (inactive)
86 | O=C(CN1C(=O)S/C(=C\c2ccccc2Cl)C1=O)NC1C=CS(=O)(=O)C1 (configuration not stated) | -99.6% (active)
87 | Cc1cccc(C)c1NC(=S)N1CCCCCC1 | 5.87% (inactive)
88 | O=C(Nc1ccc(Cl)cn1)c1ccccc1-c1ccccc1 | 7.39% (inactive)
89 | O=C(c1ccc(Cl)c(S(=O)(=O)N2CCCCCC2)c1)N1CCN(c2ccc(O)cc2)CC1 | -10.9% (inactive)
90 | COc1cc(C(=O)N2CCN(C)CC2)cc(OC)c1OC | 42.7% (inactive)
91 | CCN(C(=O)Nc1cccc2ccccc12)c1ccccc1 | 12.7% (inactive)
92 | Cc1ccc2cc(CN(c3ccc(C)c(C)c3)S(C)(=O)=O)c(=O)[nH]c2c1 | -25.8% (inactive)
93 | CCCOc1ccc(-c2c(C(=O)N/N=C/c3ccco3)nnn2-c2nonc2N)cc1 | 92.5% (inactive)
94 | CC(C)c1ccc(S(=O)(=O)N2CCN(C(=O)c3ccc(N4CCCC4)c([N+](=O)[O-])c3)CC2)cc1 | -52% (active)
95 | CC1C(=O)Nc2ccccc2N1C(=O)c1c(F)cccc1F (configuration not stated) | -9.24% (inactive)
96 | CCCS(=O)(=O)Nc1ccc(-c2cn3c(n2)SCC3)cc1 | -1.84% (inactive)
97 | COC(=O)c1sc2[nH]c(=S)n(N)c(=O)c2c1C | 6.13% (inactive)
